{
  "source": "the GenesisPotency data set",
  "note": "Screen size: about 290,000 compounds; about 3,000 (1%) were called active. This is one part of a sample in which actives are shown more often than they occur. No stated cut-off is given here; in the data, active means inhibition mostly above about 36% (no sharp cut-off); inactive means mostly below about 34%.",
  "data": [
    {"target": "T1, Nucleotide-binding oligomerization domain-containing protein 1, Homo sapiens (UniProt Q9Y239)", "T1 sequence (whole entry)": "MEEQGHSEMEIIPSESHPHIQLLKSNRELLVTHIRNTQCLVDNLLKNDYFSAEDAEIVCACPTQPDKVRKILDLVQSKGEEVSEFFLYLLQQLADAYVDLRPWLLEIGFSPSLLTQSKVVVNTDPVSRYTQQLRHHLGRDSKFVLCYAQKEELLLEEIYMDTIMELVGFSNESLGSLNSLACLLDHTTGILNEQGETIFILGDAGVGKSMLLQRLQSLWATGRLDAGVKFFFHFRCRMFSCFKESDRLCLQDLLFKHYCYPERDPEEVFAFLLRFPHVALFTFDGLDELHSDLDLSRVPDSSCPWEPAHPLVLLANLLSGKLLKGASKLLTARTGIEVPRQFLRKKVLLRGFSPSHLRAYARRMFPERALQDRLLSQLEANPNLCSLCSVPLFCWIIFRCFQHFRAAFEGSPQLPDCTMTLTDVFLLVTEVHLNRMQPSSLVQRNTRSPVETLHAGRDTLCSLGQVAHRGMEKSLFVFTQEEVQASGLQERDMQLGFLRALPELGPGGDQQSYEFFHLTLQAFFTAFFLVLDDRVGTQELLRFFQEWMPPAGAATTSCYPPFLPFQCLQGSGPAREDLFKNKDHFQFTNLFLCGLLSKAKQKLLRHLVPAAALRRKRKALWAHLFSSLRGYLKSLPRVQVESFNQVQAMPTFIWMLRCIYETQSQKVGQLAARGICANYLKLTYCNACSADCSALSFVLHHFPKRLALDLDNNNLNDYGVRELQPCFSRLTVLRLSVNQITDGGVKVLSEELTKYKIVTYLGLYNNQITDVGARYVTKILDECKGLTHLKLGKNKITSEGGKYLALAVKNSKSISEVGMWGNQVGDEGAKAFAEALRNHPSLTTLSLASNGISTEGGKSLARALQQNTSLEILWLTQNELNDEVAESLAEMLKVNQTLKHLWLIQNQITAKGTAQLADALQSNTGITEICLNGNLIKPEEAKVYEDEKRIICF", "assay": "inhibition of NOD1-driven NF-kB reporter – cell-based, luminescence, uHTS, primary screen (AID 1578)", "values": [
      {"smiles": "O=C(NC(Nc1nc2ccc([N+](=O)[O-])cc2s1)(C(F)(F)F)C(F)(F)F)c1ccccc1Cl", "outcome": "active"},
      {"smiles": "O=C(NC(=S)N(CCCCO)C1CCCCC1)c1sc2ccccc2c1Cl", "outcome": "active"},
      {"smiles": "COc1ccc(C(=O)Nc2ccc(-c3ccc(C)o3)cc2)cc1S(=O)(=O)N1CCOCC1", "outcome": "active"},
      {"smiles": "O=C(Nc1ccc(N2CCN(c3ncccc3C(F)(F)F)CC2)nc1)c1cccs1", "outcome": "active"},
      {"smiles": "COc1ccc2c(C#N)c3ccccn3c2c1", "outcome": "active"},
      {"smiles": "O=C(Nc1nnc(-c2ccc(F)cc2)o1)c1cc(Cl)sc1Cl", "outcome": "active"},
      {"smiles": "O=c1[nH]c(=O)n(Cc2ccco2)c2c1C(C(F)(F)F)(C(F)(F)F)N=C(c1ccc(F)cc1)N2", "outcome": "active"},
      {"smiles": "CC(C)c1ccc(-c2nnn(CCC(=O)O)n2)cc1", "outcome": "active"},
      {"smiles": "CCOc1cccc(-c2c(C(=O)N/N=C(\\C)c3ccccn3)nnn2-c2nonc2N)c1", "outcome": "active"},
      {"smiles": "O=c1c(Cl)c(Cl)cnn1Cc1nnc(-c2ccccc2Br)o1", "outcome": "active"},
      {"smiles": "O=c1cc(C(F)(F)F)[nH]c2ccc(C(F)(F)F)cc12", "outcome": "active"},
      {"smiles": "Cc1ccc(-n2nc3c(=O)n(C(C)C(=O)NCCC4=CCCCC4)nc(C)c3c2C)cc1", "note": "(configuration not stated)", "outcome": "active"},
      {"smiles": "Cc1ccc(NC(=O)CSc2ncnc3ccccc23)cc1S(=O)(=O)N1CCOCC1", "outcome": "active"},
      {"smiles": "COc1ccc2cc(C(N)=O)c(=Nc3ccc(C)cc3)oc2c1", "outcome": "active"},
      {"smiles": "O=C(Nc1nc(-c2ccccc2)cs1)c1ccc2c(=O)n3c(nc2c1)CCCCC3", "outcome": "active"},
      {"smiles": "COC(CN(C(=O)CCl)C(C(=O)NC1CCCCC1)c1ccccc1C)OC", "note": "(configuration not stated)", "outcome": "active"},
      {"smiles": "Nc1ncnc(N2CCc3ccccc32)c1[N+](=O)[O-]", "outcome": "active"},
      {"smiles": "CC(=C/c1ccccc1)/C=N/n1c(-c2ccncc2)n[nH]c1=S", "outcome": "active"},
      {"smiles": "CCOC(=O)c1oc2ccc(S(=O)(=O)n3nc(-c4ccc(OC)cc4)cc3N)cc2c1C", "outcome": "active"},
      {"smiles": "O=c1c2c(nc3c(-c4ccc(Cl)cc4)c[nH]n13)CCCC2", "outcome": "active"},
      {"smiles": "COc1ccc2[nH]c(=O)c3c(c2c1)OC(C)(C)C=C3", "outcome": "active"},
      {"smiles": "Cc1cc(Nc2nc3ccccc3nc2Cl)n(-c2ccc([N+](=O)[O-])cc2)n1", "outcome": "active"},
      {"smiles": "CCCCCCc1cc2cc(S(=O)(=O)c3ccc(F)c(Cl)c3)c(=O)oc2cc1O", "outcome": "active"},
      {"smiles": "CN(C)S(=O)(=O)c1cccc(NC(=O)CSc2cccc3cccnc23)c1", "outcome": "active"},
      {"smiles": "COc1cccc(-c2nnc3n2N=C(C(C)(C)C)CS3)c1", "outcome": "active"},
      {"smiles": "Cc1ccc2[nH]c3c(N4CCc5ccccc5C4)ncnc3c2c1", "outcome": "active"},
      {"smiles": "C(=N\\Nc1nc(-c2ccccn2)nc2ccccc12)/c1ccccc1", "outcome": "active"},
      {"smiles": "CCCCCn1c(SCCc2ccccc2)nc2c1c(=O)[nH]c(=O)n2C", "outcome": "active"},
      {"smiles": "O=c1c2ccccc2nc(/C=C/c2ccc([N+](=O)[O-])o2)n1CCCO", "outcome": "active"},
      {"smiles": "COc1cc(OC)cc(-c2cc3nc(C)c(CCC(=O)O)c(C)n3n2)c1", "outcome": "active"},
      {"smiles": "Cc1ccc(NC(=S)N/N=C/c2ccc([N+](=O)[O-])s2)cc1", "outcome": "active"},
      {"smiles": "Cc1ccc(NC(=O)C2=C(c3ccccc3)S(=O)(=O)CCS2(=O)=O)cc1", "outcome": "active"}
    ]}
  ]
}
